Source: PubChem BioAssay AID652025 (National Center for Advancing Translational Sciences (NCATS), 2013)
Hit rate of the full screen: of about 360,000 compounds, about 240 (0.067%) were called active. No stated cut-off is given here; in the data, active means activation above about 50%; inconclusive means mostly about 30% to 49%; inactive means weaker than that. The entries come from a sample that favours actives as a whole.

Assay: qHTS of IL-2 Activators; further: 0% is about no effect
Conditions: IL-2 activation reporter assay, cell-based qHTS; hits give high values; in transgenic mouse T cells; stimulated with anti-CD3/CD4/CD28 beads
Excerpt: The adaptive immune response against any infectious agent begins with the activation of an antigen specific T cell. This relatively rare and inert ("naive") T cell undergoes a massive proliferative expansion and differentiation process to generate sufficient number of potent pathogen-specific effector T cells. The effector T cells fight the infection by making cytokines and helping other cells to become fully armed as well. If any naive T cell has antigen receptors (TCRs) that can be activated by self peptides, then a variety of regulatory mechanisms kick in to prevent this cell from performing to its full potential. These processes collectively constitute the phenomenon of immunological tolerance and their failure leads to autoimmunity. One arm of tolerance involves generation of biochemical negative feedback downstream of the TCR (tuning). This is especially relevant to self antigens present in the body over long periods of time (chronic), which form the bulk of our proteome. The negative feedback serves to tune the TCR signaling, such that the ambient antigenic stimulation is nullified intracellularly. Unfortunately, this critical machinery serves as a target for chronic viral, bacterial and parasitic infections (as well as tumors), which can evade a robust immune response, simply by allowing T cells to tune down their signaling to pathogen or malignancy derived antigens. As such, disrupting the tuning in such cases would allow the tolerant T cell to function again and deliver a robust effector response.
If a therapeutic can restore responsiveness to the tuned down T cell, even for a short time, they could combat the pathogen without any additional immunization. To that end, we have developed a sensitive HTS T cell based assay based on IL-2. This assay will be screened against the Molecular Libraries Small Molecule Repository (MLSMR) to find small molecules that could elicit this response.
NIH Chemical Genomics Center [NCGC]
NIH Molecular Libraries Probe Centers Network [MLPCN]
Assay Submitter (PI): Ron Schwartz, NIAID
4 microL (750 cells/well) of unstimulated transgenic mouse T cells (columns 1-3,5-48) are dispensed into Aurora LoBase, black clear-bottom 1536-well assay plates; column 4 receives an identical concentration of transgenic memory T cells as a non-tolerant control. Compounds are then transferred via Kalypsys pin tool equipped with 1536-pin array (10 nL slotted pins, V&P Scientific, San Diego, CA). Following addition of compound and a 60 minute incubation, 1 microL of bead stimulation solution ((0.04 micron Fluospheres (Life technologies, CA) coated with 10ug/ml each anti-CD3 and anti-CD4 (clones 2C11 and GK1.5, BD Biosciences, CA) and mixed with 1ug/ml anti-CD28 (clone PV-1, BD biosciences, CA)). columns 2-48) is added to stimulate the IL-2 response pathway; media is instead added to column 1 as an unstimulated control, while PMA/ionomycin (Sigma Aldrich, MO) is added to column 3 as a control for IL-2 tolerance bypass. The plates are then incubated at 37 degrees C for 18 hours. EGFP and DsRed signal are then detected using an Acumen eX3 Explorer fluorescent plate cytometer. All cells are dispensed in cell media containing EHAA (Quality Biologicals, MD), RPMI (Quality Biologicals, MD), Glutamine (Life Technologies, CA), Penicillin/Streptomycin (Quality Biologicals, MD), 2-ME (Sigma Aldrich, MO) and 10% FBS (Gemini Bioproducts, CA) .

activation, inactive:
CCOc1ccc(Nc2nc(Cc3nnc(SCC(=O)c4ccc(C)cc4)o3)cs2)cc1 -0.186%, Cc1cccc(NC(=S)N2CCCC(c3nc4ccccc4[nH]3)C2)c1 (stereo not given) -0.267%, COC(=O)COc1cccc2c(=O)n(CC(=O)NCc3ccccc3)ccc12 -3.22%, COc1ccc(-c2ccc3[nH]c4c(c3c2)CCN2C[C@H]3[C@H](C)ON(C)[C@H]3C[C@@H]42)cc1 -3.69%, OCCCC1CCCCN1Cc1nc(Cc2ccccc2Cl)no1 (stereo not given) 1.46%, COc1cccc(N2CCN(CC(=O)Nc3ccnn3C3CCCC3)CC2)c1 0.356%, Cc1nc2ccc(S(=O)(=O)NCC(=O)NCCN3CCCCC3C)cc2s1 (stereo not given) 0.794%, COc1ccc(/C=C/CN2CCN(Cc3ccc(C)cc3)C(CCO)C2)cc1 (stereo not given) 0.996%, CN(CCCC(=O)Nc1nccs1)S(=O)(=O)c1ccc(Cl)cc1 -1.49%, Cc1cc(-c2csc(N)n2)c(C)n1-c1ccccc1 -0.438%, Cc1cccc(C(=O)O)c1[N+](=O)[O-] -0.181%, CCN(CC)S(=O)(=O)c1ccc(CNC(=O)CN2C(=O)NC3(CCc4ccccc43)C2=O)cc1 (stereo not given) -3.43%, NCCN1CCN2C(=O)CN(C(=O)c3ccccc3)CC12 (stereo not given) 1.5%, CCCNC(=O)C1(C)CCN(Cc2csc(-c3ccc(Cl)cc3)n2)C1 (stereo not given) -0.168%, CC(=O)c1c(C)[nH]c(C(=O)Nc2cc(S(=O)(=O)N(C)C)ccc2C)c1C 0.322%, Cc1cc(Cl)ccc1OCc1nc(-c2ccncc2)no1 -0.482%, CCOC(=O)C1CCCN(S(=O)(=O)c2ccc3c(c2)C(C)(C)C(=O)N3C)C1 (stereo not given) -2.21%, Cc1nn(CCOc2ccc(Br)cc2)c(C)c1[N+](=O)[O-] -2.36%, NC(N)=NCCCc1cn(CC(=O)N2CCNCC2)nn1 -0.704%, CN(C)S(=O)(=O)c1ccc(N2CCCC2)c(C(=O)NCc2ccccc2)c1 0.204%, Cc1ccc(-c2c[n+](=O)c3c(n2[O-])CCC3)cc1 1.34%, O=S(=O)(Nc1nccs1)c1ccc2c(c1)OCCO2 -0.72%, CC(C)(C)OC(=O)Nc1ccc([C@@H](NC(=O)OC(C)(C)C)C(=O)OC(C)(C)C)cc1 1.22%, CCOC(=O)[C@]12CCCC=C1N(Cc1cccc3ccccc13)C(=O)[C@H](CC(=O)NCC13CC4CC(CC(C4)C1)C3)C2 -1.16%, CCCn1c(=O)c2[nH]c(C3CCCC3)nc2n(CCC)c1=O -0.643%, CCOc1ccc(-n2c(SC(C)C(=O)OC)nc3c(c2=O)SCC3)cc1 (stereo not given) -0.633%, CCOC(=O)C1C(=O)OC2(CCCC2)C1C(=O)OCC (stereo not given) -0.195%, COc1ccccc1N(C(=O)Cn1nnc2ccccc21)C(C(=O)NCc1ccco1)c1ccc(C)o1 (stereo not given) -0.406%, Cc1cc(C)n(CCNC(=O)CC2C(=O)NCCN2Cc2ccc(C)o2)n1 (stereo not given) -0.111%, CCOC(=O)N1CCC(N2Cc3cccc(C(=O)Nc4ccc(S(=O)(=O)N(CC)CC)cc4)c3C2=O)CC1 -2.11%, C/C(=N\NC(=O)c1ccc(CSc2nc(C)cc(C)n2)cc1)C1CCCCC1 -0.149%, Cc1cc(Br)ccc1SCC(=O)OCC(=O)NCc1ccc2c(c1)OCO2 -3.89%, COc1ccc(S(=O)(=O)Nc2cccc3c2O[C@H](CN(C)S(=O)(=O)c2ccc(OC)cc2)[C@@H](C)CN([C@H](C)CO)C3=O)cc1 -0.577%, O=C(O)C1CCCCC1C(=O)Nc1ccc(Cl)cc1 (stereo not given) -0.998%, C=CCOC(=O)C1=C[C@H](c2ccc(Br)cc2)C[C@H](OCCCCO)O1 0.356%, CC(C)CN1C(=O)CN(S(C)(=O)=O)CC1(C)C(=O)NCc1ccccc1 (stereo not given) -0.324%, CCC(C)NC(=O)/C=C/c1ccc(S(=O)(=O)NCc2ccco2)cc1 (stereo not given) -0.382%, O=C(CCS(=O)(=O)c1ccc2c(c1)NC(=O)CS2)NCc1ccccc1Cl -0.54%, Nn1cnnc1N/N=C/c1cc([N+](=O)[O-])c(Cl)cc1Cl -0.276%, OC(CNCc1ccc(Cl)c(Cl)c1)c1ccccc1 (stereo not given) 0.815%, Cn1cnc(S(=O)(=O)Nc2ccc3c(c2)OCCO3)c1 0.511%, CCN(CC)C(=O)C1=C(C)N(Cc2ccc(F)cc2)C(=O)C(CC(=O)NCc2cccc3ccccc23)C1 (stereo not given) -1.55%, COc1ccc(N(CC(=O)NC2CCCC2)C(=O)CS(=O)CC(=O)Nc2ccc3c(c2)OCO3)cc1 (stereo not given) -2.57%, Cc1cc(C)cc(N(CC(=O)N2CC=C(c3ccccc3)CC2)S(=O)(=O)c2c(C)noc2C)c1 -2%, CCO[C@H]1OC(C(=O)N2CCOCC2)=C[C@@H](c2ccc3c(c2)OCO3)[C@@H]1CCCO -0.126%, CC1=C(C(N)=O)C(c2ccc3c(c2)OCO3)n2nc(-c3cccc(C)c3)nc2N1 (stereo not given) -0.667%, CN1CCC(CN)(N2CCN(c3ccccc3)CC2)CC1 0.289%, COc1ccc(N2CCN(C(=O)CCSCc3ccccc3F)CC2)cc1 1.14%, CC(=O)CSc1nnc(CSc2ncccn2)n1C1CCCCC1 4.89%, O=c1nc(NO)ccn1C1CCCO1 (stereo not given) -4.07%, CN(c1ccccc1)c1nc(N)c([N+](=O)[O-])c(NCc2ccco2)n1 2.01%, O=C1C[C@@H]2c3c(cccc3CN1Cc1ccccc1)C[C@@H](O)[C@H]2O 0.126%, CCOC(=O)N1CCN(C(c2ccnc3ccccc23)c2nnnn2-c2c(C)cccc2C)CC1 (stereo not given) -1.14%, CC1(C)O[C@@H]2[C@H](O1)[C@@H](COS(=O)(=O)O)O[C@H]2n1cnc2c(=O)[nH]cnc21 -0.104%, COc1cccc(C(=O)Nc2c3c(nn2-c2cccc(C)c2C)CS(=O)(=O)C3)c1OC -0.743%, CC(=O)Nc1ccc(NC(=O)CS(=O)(=O)c2cn(CC(=O)N3CCCCC3)c3ccccc23)cc1 2.22%, Cc1ccccc1N1C(=O)C(Oc2ccc(Cl)cc2)C1CNCC1CCCO1 (stereo not given) 0.756%, COC(C[C@@H](O)C[C@H](O)[C@H](C)OCc1ccccc1)OC 2.56%

activation, active:
O=C(Cc1nc2ccccc2[nH]c1=O)c1ccc(Cl)cc1 60.1%, C[n+]1ccc(/C=C/c2c[nH]c3ccccc23)cc1 91.4%
